Laboratory results taken from publication PMC5540273 (PLoS ONE, 2017).

Experiments:
Details in all cases: concentration: 1 μM, replicates: in singlicate; n = 1
ALK = system: ALK
AMPK-alpha1 = system: T1, AMPK-alpha1
T1 construct: gene PRKAA1

AMPK-alpha2 = system: T2, AMPK-alpha2
T2 construct: gene PRKAA2

ANKK1 = system: ANKK1
ARK5 = system: T3, ARK5
T3 construct: gene NUAK1

ASK1 = system: T4, ASK1
T4 construct: gene MAP3K5

ASK2 = system: T5, ASK2
T5 construct: gene MAP3K6

AURKA = system: AURKA
AURKB = system: AURKB
AURKC = system: AURKC
AXL = system: AXL
BIKE = system: T6, BIKE
T6 construct: gene BMP2K

BLK = system: BLK
BMPR1A = system: BMPR1A
BMPR1B = system: BMPR1B
BMPR2 = system: BMPR2
BMX = system: BMX
BRAF = system: BRAF
BRK = system: T7, BRK
T7 construct: gene PTK6

BRSK1 = system: BRSK1
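Note: KINOMEscan kinase panel screen.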

SMILES | %Inh (ALK) | %Inh (AMPK-alpha1) | %Inh (AMPK-alpha2) | %Inh (ANKK1) | %Inh (ARK5) | %Inh (ASK1) | %Inh (ASK2) | %Inh (AURKA) | %Inh (AURKB) | %Inh (AURKC) | %Inh (AXL) | %Inh (BIKE) | %Inh (BLK) | %Inh (BMPR1A) | %Inh (BMPR1B) | %Inh (BMPR2) | %Inh (BMX) | %Inh (BRAF) | %Inh (BRK) | %Inh (BRSK1)
Nc1nc(N)c2nc(-c3ccccc3)[nH]c2n1 [SKF-12778] | 0% | 17% | 14% | 63% | 73% | 7% | 15% | 3% | 13% | 1% | 19% | 3% | 0% | 0% | 0% | 7% | 0% | 1% | 16% | 0%
CCC(=O)c1c(-c2ccccc2)c2cc(Cl)ccc2c(=O)n1Cc1cc(S(C)(=O)=O)n(CC(N)=O)n1 | 0% | 0% | 0% | 0% | 0% | 0% | 0% | 0% | 0% | 0% | 2% | 0% | 5% | 0% | 0% | 0% | 16% | 0% | 0% | 0%
Nc1ncnc2c1ncn2-c1ccc(Cl)cc1 [AH2635] | 0% | 0% | 0% | 0% | 0% | 0% | 0% | 0% | 0% | 17% | 0% | 28% | 24% | 0% | 0% | 2% | 20% | 0% | 0% | 0%
COC(=O)c1c(-c2ccccc2)c2cc(Br)ccc2c(=O)n1Cc1ccc(S(C)(=O)=O)cc1 | 52% | 15% | 9% | 0% | 11% | 2% | 0% | 35% | 20% | 0% | 7% | 0% | 9% | 0% | 19% | 3% | 17% | 57% | 0% | 29%
COc1ccc(-n2cnc3c(N)ncnc32)cc1 [SKF-97236] | 0% | 16% | 20% | 17% | 0% | 0% | 0% | 0% | 16% | 63% | 22% | 55% | 16% | 34% | 0% | 0% | 0% | 5% | 0% | 2%
Cc1cccc(-c2nc(Nc3ccc4c(cnn4C)c3)c3ccccc3n2)n1 [GW876731] | 0% | 0% | 17% | 16% | 5% | 0% | 10% | 24% | 6% | 0% | 25% | 0% | 0% | 1% | 0% | 1% | 7% | 0% | 0% | 0%
Cc1cccc(-c2cc(-c3c[nH]nc3-c3ccccn3)ccn2)c1 [GW679395] | 30% | 0% | 0% | 0% | 0% | 5% | 0% | 8% | 15% | 0% | 0% | 0% | 32% | 0% | 2% | 1% | 0% | 8% | 4% | 0%
COc1cc2ncn(-c3cc(OCc4ccc(S(C)(=O)=O)cc4)c(C(N)=O)s3)c2cc1OC [GW869979] | 26% | 0% | 0% | 20% | 0% | 18% | 37% | 0% | 0% | 0% | 31% | 0% | 46% | 11% | 30% | 8% | 6% | 6% | 0% | 4%
O=C(Nc1n[nH]c2cc(-c3ccccc3F)ccc12)C1CC1 [SB-733371] | 0% | 0% | 0% | 10% | 0% | 0% | 0% | 16% | 51% | 46% | 16% | 41% | 0% | 21% | 24% | 0% | 0% | 0% | 0% | 22%
FC(F)(F)c1ccc(-c2ncn(CCCN3CCOCC3)c2-c2ccncc2)cc1 [SB-217780] | 0% | 9% | 4% | 0% | 0% | 0% | 0% | 0% | 0% | 27% | 40% | 13% | 4% | 7% | 0% | 39% | 1% | 0% | 4% | 13%
COc1cc2ncn(-c3cc(OCc4ccncc4)c(C(N)=O)s3)c2cc1OC [GSK336313] | 20% | 0% | 0% | 0% | 16% | 6% | 0% | 17% | 0% | 4% | 0% | 14% | 0% | 0% | 0% | 0% | 2% | 0% | 0% | 0%
CCS(=O)(=O)c1ccc(OC)c(Nc2ncc(-c3ccc(F)cc3)o2)c1.Cl [GW591947] | 22% | 8% | 17% | 7% | 3% | 0% | 0% | 3% | 0% | 26% | 0% | 22% | 41% | 14% | 0% | 0% | 0% | 0% | 0% | 0%
CC(C)(C)c1ccc(C(=O)Nc2cn3cc(-c4ccccc4)ccc3n2)cc1 | 0% | 0% | 0% | 0% | 13% | 40% | 0% | 48% | 51% | 0% | 0% | 0% | 0% | 8% | 0% | 0% | 13% | 0% | 0% | 0%
CCn1c(-c2nonc2N)nc2ccccc21 [SB-693162/GW549034] | 0% | 7% | 0% | 51% | 3% | 16% | 2% | 27% | 37% | 0% | 25% | 6% | 21% | 0% | 34% | 40% | 0% | 15% | 0% | 46%
Nc1nc(-c2ccccc2F)c(-c2ccnc3ccccc23)s1 [GW560459] | 31% | 0% | 1% | 16% | 0% | 3% | 0% | 0% | 5% | 17% | 0% | 17% | 39% | 0% | 13% | 2% | 0% | 7% | 0% | 0%
Cc1nnc(-c2ccc3ncn(-c4ccc(S(C)=O)cc4)c3c2)o1 (stereo not drawn) | 6% | 0% | 2% | 0% | 21% | 0% | 0% | 21% | 10% | 5% | 4% | 0% | 0% | 19% | 0% | 0% | 12% | 0% | 19% | 0%
COc1cccc(C2=C(Nc3cccc(C(=O)O)c3)C(=O)NC2=O)c1 [SB-390770] | 0% | 45% | 16% | 70% | 0% | 5% | 4% | 21% | 31% | 14% | 0% | 15% | 1% | 12% | 0% | 10% | 14% | 0% | 7% | 0%
COc1ccc(-c2coc3ccc(-c4nnc(SCc5cccc(C#N)c5)o4)cc23)cc1 | 0% | 7% | 0% | 19% | 16% | 9% | 6% | 22% | 12% | 0% | 21% | 0% | 0% | 14% | 17% | 18% | 28% | 0% | 10% | 0%
COc1cc2nccc(Nc3ccc(OCc4ccc(NC(C)=O)cc4)cc3)c2cc1OC.Cl [GW440135] | 5% | 15% | 10% | 0% | 28% | 3% | 0% | 0% | 0% | 0% | 13% | 0% | 26% | 24% | 0% | 8% | 26% | 6% | 36% | 0%
COc1ccc(CNC(=O)NC2CCN(c3ccnc(Nc4ccc(F)cc4)n3)C2)cc1 (stereo not drawn) [GSK1379706] | 0% | 0% | 0% | 8% | 16% | 11% | 0% | 35% | 20% | 19% | 10% | 0% | 3% | 6% | 0% | 22% | 26% | 3% | 21% | 0%
Nc1nccc2scc(-c3ccc4c(c3)CCN4C(=O)Cc3ccccc3)c12 [GSK2576924] | 0% | 0% | 21% | 21% | 9% | 6% | 0% | 9% | 16% | 25% | 36% | 8% | 1% | 0% | 0% | 2% | 19% | 0% | 43% | 0%
